{"source": "PubChem BioAssay AID434958", "about": "(Southern Research Specialized Biocontainment Screening …, 2010)", "note": "Screen size: about 1,200 compounds; about 400 (33%) were called active. These entries were drawn from the full list. Results with a measured potency or affinity are listed apart. A number with no mark means an inactive call. No rule for the calls is given here."}
{"test": "mammalian cell cytotoxicity, dose response, cytotoxicity control (AID 434958);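 also: cells exposed to compound for 72 hours before readout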", "conditions": "cytotoxicity counter-screen; series mostly up to 40 µM; viability: at the top concentration", "units": {"viability": "%"}}
{"compound": "O=C(CNC(=O)c1ccc(Br)cc1)NCC(=O)OCc1ccc(Cl)cc1", "viability": 100}
{"compound": "O=C(CSC1CS(=O)(=O)c2cc([N+](=O)[O-])ccc21)NNC(=O)c1ccccc1", "note": "(stereo not given)", "viability": 91.9}
{"compound": "O=C1O/C(=C/c2ccccc2)N=C1c1ccccc1", "viability": 96}
{"compound": "NNC(=S)Nc1ccc(C(F)(F)F)cc1Cl", "viability": 100}
{"compound": "CCCOc1ccc(C2Nc3cccc4cccc(c34)N2)cc1", "viability": 102}
{"compound": "Cc1cccc(NC(=O)c2cc3ccccc3c(=O)o2)n1", "viability": 87.8}
{"compound": "O=C(CCSc1nnc(-c2ccncc2)o1)Nc1ccccc1Cl", "viability": 105}
{"compound": "COC(=O)c1ccccc1NC(=O)CSCC(=O)Nc1ccc(F)cc1", "viability": 95.4}
{"compound": "COc1cccc(/C=N/NC(N)=S)c1OS(=O)(=O)c1ccccc1", "viability": 97.5}
{"compound": "COc1ccccc1/C=N/NC(=S)Nc1cccnc1", "viability": 99.7}
{"compound": "O=C(CSc1ncn[nH]1)Nc1cccc2ccccc12", "viability": 97.2}
{"compound": "Cc1ccc(N=Cc2c(O)ccc3ccccc23)cc1F", "viability": 80.5}
{"compound": "COc1cccc(/C=N/Nc2nc(N3CCCC3)nc(N3CCCC3)n2)c1O", "viability": 111}
{"compound": "CONC(=O)c1cc(OCC(F)(F)F)ccc1OCC(F)(F)F", "viability": 111}
{"compound": "COC(=O)c1cccc(NC(=S)NCCC2=CCCCC2)c1", "viability": 86.8}
{"compound": "O=C(NCC1COc2ccccc2O1)C1CCC(CNc2c(N3CCCCC3)c(=O)c2=O)CC1", "note": "(stereo not given)", "viability": 104}
{"compound": "Cc1ccc(-n2ncc(-c3nnc(SCC(=O)NC4CCCC4)o3)c2N)cc1C", "viability": 91.1}
{"compound": "COc1cc(C(F)(F)F)nc2ccc(C#CCOC(=O)Nc3ccccc3)cc12", "viability": 81.5}
{"compound": "O=C(CN1CCC(O)(c2ccc3c(c2)OCO3)CC1)OC1CCCCC1", "viability": 94.6}
{"compound": "COc1ccc2nc(NC(=O)c3ccc(Br)s3)sc2c1", "viability": 93.6}
{"compound": "COc1ccc(C(=O)Nc2nc3ccc(OC)cc3s2)cc1", "viability": 96.8}
{"compound": "O=C(COC(=O)c1ccc([N+](=O)[O-])s1)NCc1ccc(F)cc1", "viability": 95.4}
{"compound": "CCOc1ccc(NC(=S)Nc2cccnc2)cc1", "viability": 90.6}
{"compound": "Cc1c(C(=O)Nc2cccnc2)oc2ccc(Br)cc12", "viability": 85.6}
{"compound": "COc1cc(NC(=O)C2CCCCC2)c(OC)cc1NC(=O)CN1CCCCC1", "viability": 85.1}
{"compound": "Cc1ccc(S(=O)(=O)NCCCCCC(=O)Nc2nccs2)cc1", "viability": 83.2}
{"compound": "Cc1nnc(SCc2ccc(C(=O)Nc3cc(Cl)ccc3C)cc2)s1", "viability": 110}
{"compound": "COc1ccc(C(=O)Nc2ccc(C(=O)OCC(=O)c3ccccc3)cc2)cc1", "viability": 82.4}
{"compound": "CCc1ccc2nc(/N=C(\\N)NC(=O)c3ccccc3)nc(C)c2c1", "viability": 91}
{"compound": "O=S1(=O)CCO[C@H]2Cc3ccccc3[C@H]2N1Cc1ccc(Cl)cc1", "viability": 93.3}
{"compound": "Cc1ccc(SCCNC(=O)c2ccc(C)c([N+](=O)[O-])c2)cc1", "viability": 94.3}
{"compound": "Cc1ccc(NC(=O)O/N=C/c2c(C)nn(C(C)(C)C)c2C)cc1Cl", "viability": 112}
{"compound": "COc1ccc(-c2csc(NC(=O)c3c(C)noc3C)n2)cc1", "viability": 88}
{"compound": "O=C1CCNc2c(Cl)cccc21", "viability": 108}
{"compound": "Cc1ccc(NC(=O)CSc2nnc([C@@H]3CCCN3C(=O)OC(C)(C)C)o2)c(C)c1", "viability": 106}
{"compound": "CCCCCNCc1cccc(Br)c1", "viability": 87.9}
{"compound": "O=C1C2CCN(CC2)C1Cc1ccc(OCCOc2ccccc2)cc1", "note": "(stereo not given)", "viability": 94.3}
{"compound": "Nc1ccc(C(=O)O)c(O)c1", "viability": 101}
{"compound": "COc1ccc(C(=O)NC(=S)Nc2ccc(S(=O)(=O)Nc3cc(C)on3)cc2)cc1OC", "viability": 96.6}
{"compound": "Cc1nn(C)c(C(=O)NC(=S)Nc2ccccc2Br)c1Cl", "viability": 91.1}
{"compound": "Cc1cc(C(=O)Nc2nnc(-c3ccccc3)s2)no1", "viability": 91.2}
{"compound": "Cc1ccc(NC(=O)CCS(=O)(=O)c2cccc3nonc23)cc1", "viability": 102}
{"compound": "CCOc1ccc(-c2nnc(-c3cccs3)o2)cc1OCC", "viability": 93.4}
{"compound": "O=C(Nc1ccc(F)cc1)c1sc2cc(C(F)(F)F)cnc2c1-c1cccs1", "viability": 89.1}
{"compound": "CC(=O)c1c(C)[nH]c(C(=O)OCC(=O)Nc2nnc(-c3ccccc3)o2)c1C", "viability": 86.6}
{"compound": "O=C(OCC(=O)c1ccc[nH]1)C1=COCCO1", "viability": 87.2}
{"compound": "COc1ccc(C(=O)n2c(SC)nc3cc4c(cc32)OCCO4)cc1", "viability": 100}
{"compound": "Cc1ccc(OC(=O)COc2ccccc2)c(-n2nc3ccccc3n2)c1", "viability": 97.4}
{"compound": "N#Cc1c(SCC(=O)O)nc(N2CCCCC2)c2c1CCCC2", "viability": 110}
{"compound": "Cc1cccc(C)c1OCC(=O)NNC(=O)CNC(=O)c1ccc(OC(F)F)cc1", "viability": 100}
{"compound": "CCn1c(SCc2nc(-c3cccs3)no2)nnc1-c1c[nH]c2ccccc12", "viability": 87.2}
{"compound": "C=C(C)COc1ccc(-c2nc(N)ncc2Oc2ccc(OC)cc2)c(O)c1", "viability": 91.4}
{"compound": "COc1cccc(CNC(=O)C(Cc2ccccc2)n2cccc2)c1", "note": "(stereo not given)", "viability": 95.7}
{"compound": "CC(=O)C1=C(C)NC(SCC(=O)c2ccccc2)=C(C#N)C1CC(C)C", "note": "(stereo not given)", "viability": 88.6}
{"compound": "Nc1nc2ccccc2n1C(=O)c1cccs1", "viability": 83.8}
{"compound": "O=C(COc1ccccc1)NNC(=O)c1cc2ccccc2oc1=O", "viability": 104}
{"compound": "COCCNC(=O)COc1ccc(Oc2ccccc2)cc1", "viability": 94.3}
{"compound": "O=C1Nc2c(ccc(Cl)c2Cl)C(=O)C1(F)c1ccccc1", "note": "(stereo not given)", "viability": 83.8}
{"compound": "CCOC(=O)c1cnn(-c2ncnc3sc4c(c23)CCC4)c1N", "viability": 95.2}
{"compound": "Cc1cc(C(=O)Nc2ccc(Br)cc2F)n(-c2ccccc2)n1", "viability": 98.6}
{"compound": "Cc1cc(=O)n2c(-c3ccccc3C)n[nH]c2n1", "viability": 92.6}
{"compound": "CC(=O)Nc1ccc(S(=O)(=O)Nc2cccc3cccnc23)cc1", "viability": 99.3}
{"compound": "Cc1ccc(NC(=O)/C=C\\C(=O)O)c([N+](=O)[O-])c1", "viability": 116}
{"compound": "Cc1ccc(C)c(SCC(=O)OCC(=O)N2CC(C)OC(C)C2)c1", "note": "(stereo not given)", "viability": 95.7}
{"compound": "COc1ccccc1CNC(=O)COC(=O)C1=COCCO1", "viability": 108}
{"compound": "O=C(CC1SC(=O)NC1=O)Oc1ccc(/C=N/NC(=O)c2ccccc2O)cc1", "note": "(stereo not given)", "viability": 100}
{"compound": "Cc1oc(C(C)(C)C)cc1C(=O)Nc1ccc2c(c1)OCCO2", "viability": 87.2}
{"compound": "CCOC(=O)c1ccc(NC(=O)Cc2coc3cc4c(cc23)CCC4)cc1", "viability": 96.7}
{"compound": "COc1ccc2[nH]c3c(c2c1)CCN=C3C", "viability": 93.8}
{"compound": "O=C(COC(=O)C1CC1)c1c[nH]c2ccccc12", "viability": 101}
{"compound": "C=CCN(C(=O)CN1CCOCC1)c1nc(C)c(-c2ccccc2)s1", "viability": 86.4}
{"compound": "N#CCOC(=O)/C=C/c1ccc2c(c1)OCO2", "viability": 97.9}
{"compound": "CCc1cc2c(-c3ccccc3)cc(=O)oc2cc1OC(C)C(C)=O", "note": "(stereo not given)", "viability": 85.6}
{"compound": "COc1cc(NC(=O)c2cccc(Cl)c2)c(OC)cc1NC(=O)CN1CCCCC1", "viability": 85}
{"compound": "COc1ccc(NC(=O)c2cc(Br)ccc2Cl)c(OC)c1", "viability": 102}
{"compound": "Cc1cccc(NC(=S)NC2CC3C=CC2C3)c1", "note": "(stereo not given)", "viability": 93.8}
{"compound": "CCSc1nnc(NC(=O)Cn2cnc3ccccc3c2=O)s1", "viability": 92.7}
{"compound": "CCC(C(=O)NC1C(=O)N2C(C(=O)O)=C(CSc3nnc(C)s3)CSC12)c1ccccc1", "note": "(stereo not given)", "viability": 107}
{"compound": "Cn1nnnc1SCC(=O)Nc1ccccc1[N+](=O)[O-]", "viability": 99.1}
{"compound": "Cc1ccc(-n2nnnc2Sc2nc([N+](=O)[O-])nn2C)c(C)c1", "viability": 100}
{"compound": "O=C(Nc1ccccc1)Nc1csc2ccccc12", "viability": 83.7}
{"compound": "O=C(NC1CCCCC1)C1CCN(c2nccs2)CC1", "viability": 98.2}
{"compound": "O=C(NC1c2ccccc2-c2ccccc21)c1ccco1", "viability": 109}
{"compound": "C/C(=N/NC(=O)c1cccs1)c1ccc(NC(=O)COc2ccc(Cl)cc2)cc1", "viability": 98.6}
{"compound": "Cc1ccc(/C=N/NC(=O)c2cccs2)s1", "viability": 89.3}
{"compound": "CCOc1ccc2nc(NC(=O)c3cnccn3)sc2c1", "viability": 88.1}
{"compound": "Cc1cc(C)c(-c2c(O)c3ccccc3n(C)c2=O)c(C)c1", "viability": 92.4}
{"compound": "Cc1cc(Br)ccc1NC(=O)CN1C(=O)C2CC=CCC2C1=O", "note": "(stereo not given)", "viability": 97.8}
{"compound": "COc1cc(OC)cc(-c2c(C#Cc3ccsc3)c3cc(-c4ccc(OC)nc4)ccc3n2C)c1", "viability": 91.5}
{"compound": "CCOc1cccc(=O)c2c(C)n(Cc3ccccc3)c(C)c12", "viability": 101}
{"compound": "CCOc1cc(N2CCOCC2)c(OCC)cc1NC(=O)c1cc(C)cc(C)c1", "viability": 93}
{"compound": "Cn1c(=O)[nH]c(=O)c2c1nc(Br)n2CCC(=O)c1ccccc1", "viability": 97.2}
{"compound": "C=CCSc1nnc2c(n1)OC(c1c(C)[nH]n(-c3ccccc3)c1=O)Nc1ccccc1-2", "note": "(stereo not given)", "viability": 93.2}
{"compound": "CCCCCc1ccc(-c2ccc(/C=C/C(N)=O)cc2)nc1", "viability": 102}
{"compound": "CN1c2ccccc2C(=O)NC1c1ccc([N+](=O)[O-])s1", "note": "(stereo not given)", "viability": 99.2}
{"compound": "Cc1cccc(Cl)c1NC(=S)NN", "viability": 95.5}
{"compound": "CCOC(=O)c1sc(NC(=O)Cn2nnc3sc4c(c3c2=O)CCC(C(C)(C)C)C4)nc1C", "note": "(stereo not given)", "viability": 106}
{"compound": "CC1CCCN(C(=O)C2CCN(c3ncnc4c3nc3n4CCCCC3)CC2)C1", "note": "(stereo not given)", "viability": 92.2}
{"compound": "CCOC(=O)NC1c2ccccc2Oc2ccccc21", "viability": 93.1}
{"compound": "O=C(NNC(=O)c1ccc(Oc2cc(Cl)cc(Cl)c2)o1)c1ccccc1", "viability": 85.5}
{"compound": "CC(=O)c1ccccc1OCCOc1ncnc2sccc12", "viability": 85.5}
{"compound": "COc1ccc([N+](=O)[O-])cc1NS(=O)(=O)c1ccc(C(=O)N2CCCC2)cc1", "viability": 92}
{"compound": "CC(=O)c1ccc(NC(=S)Nc2ccc(N3CCOCC3)cc2)cc1", "viability": 100}
{"compound": "O=C(Cc1ccccc1)NC(=S)Nc1ccc(N2CCCCC2)cc1", "viability": 84.1}
{"compound": "Cc1ccc(CNC(=O)c2cn(C)c3ccc(S(=O)(=O)N4CCOCC4)cc3c2=O)cc1", "viability": 98.9}
{"compound": "Cc1cccc2nc(COc3ccc4ccccc4c3Br)cn12", "viability": 94.6}
{"compound": "COC(=O)C1=C(C)NC(=O)/C1=C\\c1cc(C)n(-c2cc(C)cc(C)c2)c1C", "viability": 89.7}
{"compound": "CCOC(=O)CNC(=O)c1cccnc1Oc1ccc(Cl)cc1", "viability": 104}
{"compound": "COc1ccccc1NS(=O)(=O)c1cccc(N2CC(O)=C(c3ccccc3)C2=N)c1", "viability": 100}
{"compound": "O=C(CCN1C(=O)c2ccccc2S1(=O)=O)Nc1ccc(Cl)cc1", "viability": 102}
{"compound": "CCC(=O)NC(=S)Nc1ccc(NC(=O)c2ccccc2[N+](=O)[O-])cc1", "viability": 99.2}
{"compound": "CC(/C=N/NC(=O)c1cc(-c2cccs2)[nH]n1)=C\\c1ccccc1", "viability": 84.3}
{"compound": "Cc1ccc(C)c(SCc2noc(C(=O)NCC3CCCO3)c2C(=O)O)c1", "note": "(stereo not given)", "viability": 97}
{"compound": "O=C(O)Cc1csc(Nc2cccc(Cl)c2)n1", "viability": 98.4}
{"compound": "COC(=O)c1ccc(/C=N/Nc2nc(-c3ccc(C)cc3)cs2)cc1", "viability": 104}
